Bioassay records: PubChem BioAssay, National Center for Advancing Translational Sciences (NCATS)
Luc counter: counter-screen: inhibitors of Kinase-Glo firefly luciferase; Kinase-Glo luciferase, ATP luminescence, 8 min; Potency, µM (doses to about 38.3 µM), without a hit: at the highest dose activity change, negative = inhibition, most hits filed as inhibitors; 200,000 tested, 0.28% active; also: nearly all actives have a fitted effect of over 60% in size
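Compounds were added to a substrate mix at pH 7.2 (50 mM imidazole, 10 uM ATP, within the enzyme's linear range), followed by Kinase-Glo detection reagent; luminescence was measured after 8 minutes at ambient temperature.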
Tau ThT inhib: tau fibrillization inhibition (ThT binding); P10636; recombinant tau K18 P301L, heparin-induced fibrillization, ThT fluorescence; Potency, µM (top dose mostly 57.4 µM), for inactives: at the top dose activity, negative = inhibition, actives largely listed as inhibitors; 270,000 tested, 2.1% active; also: nearly all actives have a fitted effect of over 55% in size
Target sequence (P10636 561-689 P618L limits assumed): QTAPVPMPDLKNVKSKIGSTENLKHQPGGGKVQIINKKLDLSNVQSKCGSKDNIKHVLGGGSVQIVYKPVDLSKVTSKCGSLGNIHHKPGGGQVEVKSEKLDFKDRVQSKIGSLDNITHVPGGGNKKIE
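Heparin-induced (20 uM) aggregation of recombinant human K18 P301L tau, 15 uM unlabeled with 0.24 uM labeled, pH 7 acetate buffer, 6 hr at 37 C with compound. Fibrils quantified by 30 uM ThT fluorescence after 1 hr ambient incubation.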
Tau fibril FP: inhibitors of human tau fibril formation; P10636; K18 P301L tau heparin fibrillization, Alexa594 FP, 6 h; Potency, µM (titrated, usually from 57.7 µM), without a hit: at the highest dose activity, negative = inhibition, hits mostly inhibitors; 280,000 tested, 0.39% active; also: nearly all actives have a fitted effect of over 55% in size
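Recombinant K18 P301L […], labeled with Alexa 594 at 0.24 uM over 15 uM unlabeled; heparin inducer 20 uM final; 37 C, 6 hr; FP endpoint.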
Tau fluor counter: counter-screen for tau fibril formation inhibitors; tau K18 P301L (four-repeat tau fragment) Alexa594 fluorescence, heparin fibrillization; Potency, µM (highest dose often 57.7 µM), for inactives: at the highest dose activity change, negative = decrease; 280,000 tested, 0.93% active; also: nearly all actives have a fitted effect of over 55% in size
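Human K18 P301L tau (15 uM unlabeled plus 0.24 uM Alexa 594-labeled, final) in 100 mM sodium acetate pH 7 was mixed with compound and 20 uM heparin and incubated 6 hr at 37 C.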
NPSR antag: neuropeptide S receptor (human) antagonism, cAMP | CHO-NPSR cells, cAMP TR-FRET, antagonist mode | 220,000 tested, 1% active | Potency, µM (highest dose often 38.3 µM), inactives show top-dose activity change, negative = inhibition, hits mostly inhibitors; also: nearly all actives have a fitted effect of over 50% in size
Target sequence (Q6W5P4 whole entry, looked up): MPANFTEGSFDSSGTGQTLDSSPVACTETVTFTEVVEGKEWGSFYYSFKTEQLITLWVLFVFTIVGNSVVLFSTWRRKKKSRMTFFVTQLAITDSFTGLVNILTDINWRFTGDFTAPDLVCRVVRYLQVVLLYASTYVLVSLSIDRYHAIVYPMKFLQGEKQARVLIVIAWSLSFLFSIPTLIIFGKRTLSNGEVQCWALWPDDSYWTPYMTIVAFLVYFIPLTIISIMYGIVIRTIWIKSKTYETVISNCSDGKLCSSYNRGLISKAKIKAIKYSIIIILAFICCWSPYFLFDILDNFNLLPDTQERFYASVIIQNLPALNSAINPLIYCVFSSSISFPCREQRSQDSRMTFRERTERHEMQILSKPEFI
Starred values were filed as active, the others as inactive; ? = inconclusive; · = not tested or not shown; [ ] = remark or other dose. Most compounds without a hit are left out; they make up all but 3.3% or so of the library. Calls follow the shape of the dose curve; as a rule, active = well fitted curve in the direction sought with a large enough effect; inconclusive = small, poorly fitted or top-dose-only effect, or another doubt; inactive = no such curve, though single readings can be large; an effect the other way counts as inactive or inconclusive. % is scaled to controls: 0 for no effect and ±100 for the full control effect; potency is read from the fitted curve at half-maximal effect.

SMILES	Luc counter	Tau ThT inhib	Tau fibril FP	Tau fluor counter	NPSR antag
Nc1ccc(Oc2ccc3nc(-c4ccccc4)c(-c4ccccc4)nc3c2)cc1	-3%	-9%	11%	14µM*[quencher]	-14%[46.1 µM]
CCN1CCN(C(c2ccccc2)c2sc3nc(-c4ccco4)nn3c2O)CC1 (stereo unspecified)	·	-8%	-5%	-13%	·
COc1cccc(NC2=Nc3cccc4cccc2c34)c1	-1%	11µM*	15%	?	-21%
CN1CCN(C(=O)c2ccc3c(c2)N(Cc2ccc(Cl)cc2)C(=O)c2ccccc2S3(=O)=O)CC1	·	-4%	-7%	-18%	·
Cc1ccc2nc(-c3c[nH]c4ccccc34)c(Nc3ccc(F)cc3)n2c1	·	-11%	?	5µM*[quencher]	·
Cc1ccc(-n2c(=O)c3sc4ccccc4c3n(CC(=O)NC3CCCC3)c2=O)cc1C	·	5%	-5%	-11%	·
CN(C)C=C1C(=O)c2ccccc2C1=O	-1%	?	-10%	-14%	-7%[46.1 µM]
Cn1cc(CN(C(=O)Nc2ccccc2)C2CCCCC2)c2ccccc21	·	-17%	-3%	-20%	·
COc1ccc2[nH]c(C)c(CCN(Cc3cccs3)C(=S)Nc3ccccc3)c2c1	-4%	?	15%	?	-14%[46.1 µM]
N#C/C(=C\c1ccc(-c2cccc([N+](=O)[O-])c2)o1)C(=O)Nc1nc(-c2cccs2)cs1	·	2µM*	15%	?	0%
CC(/C=C/c1ccccc1)=N\Nc1nc(-c2ccccc2)cs1	1%	7.9µM*	11%	11µM*[quencher]	-25%[46.1 µM]
S=C(NCc1ccccc1)NNc1nc2ccccc2[nH]1	0%	28µM*	?	?	5%
CCNc1cc(N2CCN(C3CCCCC3)CC2)c2noc3c2c1C(=O)c1ccccc1-3	·	?	0%	-23%	·
Cc1cc(O)c(/C=N/OCc2ccc(Cl)cc2Cl)c(=O)o1	0%	-7%	-2%	-2%	0%
O=C(CN1c2ccccc2Sc2ccccc21)NNC(=S)Nc1ccc(Cl)cc1Cl	0%	?	15%	10µM*[quencher]	-11%[46.1 µM]
COc1ccc(CSc2nc3ccccc3[nH]2)cc1	8.9µM*	-11%	-5%	-10%	1%[46.1 µM]
Cc1ccc(-c2cc(C(=O)O)c3ccccc3n2)c(C)c1	·	1%	4%	2%	-1%[7.67 µM]
COc1ccc(NC(=O)N2CCOc3ccc(Cl)cc32)cc1	·	-10%	14%	8.9µM*[quencher]	·
CC(=O)O[C@]1(C(C)=O)CC[C@H]2[C@@H]3C=C(Cl)C4=CC(=O)CC[C@]4(C)[C@H]3CC[C@@]21C	2%	-12%	7%	-7%	5µM*
COc1ccc2c(c1)-c1c(sn(-c3ccccc3)c1=S)C(C)(C)N2	-1%	?	?	14µM*[quencher]	-35%
Cc1ccc(NC(=O)CCc2c(C)nc3cc(-c4ccccc4)nn3c2C)cc1F	·	-4%	?	-21%	·
O=C1/C(=C/c2ccco2)SC(=S)N1CC1CCCO1 (stereo unspecified)	·	20µM*	?	?	57%
COc1ccc(CNS(=O)(=O)c2cc(C(=O)Nc3cc(Cl)cc(Cl)c3)ccc2F)cc1	·	8%	3.5µM*	3.5µM*[quencher]	·
N#Cc1c(C#N)c(O)c2ccccc2c1O	·	14µM*	?	-26%	-9%
COc1cccc2cc(-c3nnc(Nc4ccccc4C)s3)c(=O)oc12	·	2%	5%	-2%	·
SMILES	Luc counter	Tau ThT inhib	Tau fibril FP	Tau fluor counter	NPSR antag
CCn1c(=S)[nH]c2scc(-c3cccs3)c2c1=O	0%	-4%	11%	0%	10µM*
Cc1ccc[n+](CC(=O)Nc2c(Cl)cc(Cl)cc2Cl)c1	-3%	-2%	1%	5%[2.34 µM]	-7%
O=c1[nH]sc2ccccc12	0%	11µM*	25µM*	-15%	-10%
c1ccc(Nc2nc(-c3ccncc3)cs2)cc1	-2%	1%	-2%	2%	8%
Cc1c(NC(=O)/C(C#N)=C/c2ccc(-c3cccc(Cl)c3)o2)c(=O)n(-c2ccccc2)n1C	1%	13µM*	8%	-7%	-9%[46.1 µM]
CCOc1ccc(NC(=S)NN(C)C(=S)Nc2ccc(OCC)cc2)cc1	-6%	?	14%	18µM*[quencher]	-6%
O=C1OC2(c3ccc(O)cc3Oc3cc(O)ccc32)c2c1c(-c1ccccc1)c(-c1ccccc1)c(-c1ccccc1)c2-c1ccccc1	-9%[7.66 µM]	·	·	·	·
COc1ccc(S(=O)(=O)n2nc(-c3ccc(Cl)cc3)cc2N)cc1OC	0%	-14%	-12%	16µM*[quencher]	-13%[46.1 µM]
Cc1sc2c(c1C)c(=O)n(-c1ccc(Cl)cc1)c(=O)n2Cc1c(F)cccc1Cl	·	-9%	-6%	-10%	·
Fc1cccc2sc(Nc3nnc(-c4ccco4)o3)nc12	-5%	13µM*	-5%	-23%	?
Cc1cccc(C2(c3cccc(C)c3)CC2C(=O)Nc2ccc([N+](=O)[O-])cc2O)c1 (stereo unspecified)	-2%	?	?	10µM*[quencher]	?
CCCN(CCC)S(=O)(=O)c1ccc(C(=O)Nc2cccc(-c3nc4ccccc4[nH]3)c2)cc1	·	15%	25µM*	?	·
O=C(Cn1c(=O)n2nc(-c3ccccc3)nc2c2ccccc21)Nc1ccccc1C(F)(F)F	·	4%	-20%	-1%	·
COc1ccc(-c2csc(Nc3ccc(S(N)(=O)=O)cc3)n2)cc1	19%	?	?	13µM*[quencher]	-14%[46.1 µM]
O=C(Cn1c(=O)n(Cc2ccc(F)cc2)c(=O)c2sc3ccccc3c21)NCc1ccccc1	·	3%	?	0%	·
CCOC(=O)c1c(NC(=O)CSc2cn(CCNC(=O)c3ccccc3F)c3ccccc23)sc2c1CCCC2	·	-9%	-20%	?	·
CCS(=O)(=O)c1ccc2oc(Nc3ccc(C(C)C)cc3)nc2c1	-2%	40µM*	?	?	-23%[46.1 µM]
COc1cccc(N=Nc2c(N)[nH]n3c(=O)cc(-c4ccccc4)nc23)c1	4%	4µM*	9%	?	-29%[46.1 µM]
CCCCC/C=C\C/C=C\C/C=C\C=C\C(=O)CCCC(=O)O	2%	-4%	0%	-5%	·
O=C(Oc1ccccc1F)c1nc(SCc2ccccc2F)ncc1Cl	·	22µM*	-9%	-25%	·
O=C(ONc1ccc(N=NC(=O)c2ccccc2O)cc1)c1ccccc1	-3%	4.5µM*	1%	?	0%[46.1 µM]
CCc1cc[n+](C2=C([O-])c3ccccc3C(=O)/C2=N\S(=O)(=O)c2cccs2)cc1	0%	13µM*	?	?	-16%
Cc1ccc(Cl)cc1N1CCN(C(=O)c2ccc(NC(=O)c3nsc4ccccc34)cc2)CC1	·	-8%	?	-9%	·
CCOc1ccc(Nc2ncnc3ccc([N+](=O)[O-])cc23)cc1	1%	10µM*	16%	-16%	-17%
COc1ccc(-c2csc(/C(C#N)=C\c3ccc(O)c([N+](=O)[O-])c3)n2)cc1OC	·	1.3µM*	-5%	4.5µM*[quencher]	29%
O=C(CCCN1C(=O)/C(=C/c2ccco2)SC1=S)Nc1ccccc1C(=O)O	·	?	-8%	-21%	-23%
O=C1/C(=C\c2ccco2)SC(=S)N1C1CCS(=O)(=O)C1 (stereo unspecified)	·	25µM*	?	?	21%
